Among the test systems are EPHA7; EPHA8; EPHB1; EPHB2; EPHB3; EPHB4; EPHB6; ERBB2; ERBB3; ERBB4; ERN1; FER; FES.
Common to all, as to conditions: concentration: 1 μM,replicates: in singlicate; n = 1
The next test relates to T1, ERK1.
T1 construct: gene MAPK3

For a further test, the system named is T2, ERK2.
T2 construct: gene MAPK1

In another test the test system is T3, ERK3.
T3 construct: gene MAPK6

Another test concerns T4, ERK4.
T4 construct: gene MAPK4

The next test relates to T5, ERK5.
T5 construct: gene MAPK7

In another test the test system is T6, ERK8.
T6 construct: gene MAPK15

A further test concerns T7, FAK.
T7 construct: gene PTK2

We go through 8 compounds from PMC5540273 (PLoS ONE, 2017).
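Note: KINOMEscan kinase panel screen.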

On to `COc1cc2nccc(Nc3ccc(Oc4ccccc4)cc3)c2cc1OC.Cl` [GI261656], for which the “%Inh” value with EPHA7 turned out to be 0%; with EPHA8, 0%; with EPHB1, 9%; with EPHB2 it was 0%; in the test on EPHB3 it was 0%; with EPHB4 it was 3%. The “%Inh” value in the test with EPHB6 worked out at 90.9%; in the test on ERBB2 it was 80%; in the test on ERBB3, 99.6%; in the test with ERBB4, 85%; with ERK1 it was 0%; with ERK2, 0%. The “%Inh” value worked out at 17% in the test on ERK3; 0% in the test with ERK4; 0% in the test with ERK5; 0% in the test with ERK8; 29% in the test on ERN1; 0% in the test with FAK. The “%Inh” value is listed as 33% in the test on FER and 0% with FES.
As for `COc1cc2ncn(-c3cc(OCC4CCCCC4)c(C(N)=O)s3)c2cc1OC` [GSK204559], the “%Inh” value worked out at 17% in the test with EPHA7; 29% in the test on EPHA8; 10% in the test with EPHB1; 0% in the test with EPHB2; 21% with EPHB3; 8% in the test with EPHB4. Moreover, the “%Inh” value worked out at 64% in the test on EPHB6; 0% in the test on ERBB2; 0% in the test on ERBB3; 0% in the test with ERBB4; 6% with ERK1; 2% with ERK2. In addition, the “%Inh” value with ERK3 is 18%; in the test on ERK4, 4%; in the test with ERK5 it was 0%; in the test on ERK8, 2%; in the test with ERN1 it was 8%; in the test with FAK it was 0%. The “%Inh” value with FER amounted to 23%; in the test on FES, 8%.
Turning to `Cn1ccc2ncnc(Oc3ccc(NC(=O)Nc4cccc(C(F)(F)F)c4)c(Cl)c3)c21`, the “%Inh” value is given as 82% in the test with EPHA7; 99.5% in the test on EPHA8; 70% in the test with EPHB1; 92.9% in the test with EPHB2; 66% in the test with EPHB3; 64% with EPHB4. The “%Inh” value worked out at 90% in the test on EPHB6; 29% in the test with ERBB2; 5% in the test on ERBB3; 12% in the test with ERBB4; 0% in the test with ERK1; 18% in the test with ERK2. The “%Inh” value in the test on ERK3 is on record as 0%; with ERK4 it was 10%; in the test on ERK5, 12%; with ERK8, 11%; in the test on ERN1, 15%; in the test with FAK, 41%. Moreover, the results for the “%Inh” value in the test with FER and with FES were 0% and 9%, respectively.
As to `Cl.Cl.NC[C@H](CC1CCCCC1)NC(=O)c1ccc(-c2ccnc3[nH]ccc23)s1` [GSK1581428], the “%Inh” value is 14% in the test on EPHA7; 36% with EPHA8; 6% in the test with EPHB1; 0% with EPHB2; 15% in the test with EPHB3; 14% in the test with EPHB4. Also, the “%Inh” value with EPHB6 is 12%; in the test with ERBB2, 22%; in the test on ERBB3, 0%; in the test with ERBB4, 0%; in the test on ERK1, 18%; in the test on ERK2, 31%. Further, the “%Inh” value in the test with ERK3 turned out to be 0%; in the test with ERK4, 0%; in the test with ERK5 it was 0%; with ERK8, 78%; in the test on ERN1, 6%; in the test on FAK, 48%. Further, the entries for the “%Inh” value in the test on FER and in the test with FES were 14% and 5%, respectively.
Turning to `CS(=O)(=O)Nc1ccc(-c2ccnc3[nH]ccc23)cc1` [GSK993273], the “%Inh” value in the test on EPHA7 is on record as 13%; in the test with EPHA8, 18%; in the test with EPHB1, 19%; in the test on EPHB2, 6%; in the test on EPHB3, 18%; with EPHB4, 0%. The “%Inh” value is given as 5% in the test with EPHB6; 15% with ERBB2; 0% with ERBB3; 0% with ERBB4; 0% with ERK1; 0% in the test on ERK2. Besides, the “%Inh” value in the test on ERK3 was 0%; with ERK4, 13%; with ERK5, 0%; in the test with ERK8, 0%; with ERN1, 25%; with FAK, 0%. The “%Inh” value is recorded as 16% with FER and 0% with FES.
As for `N#Cc1cccc(C(=O)NC2CCN(c3ccnc(Nc4ccc(F)cc4)n3)C2)c1` (stereo not shown) [GSK1379708], the “%Inh” value with EPHA7 is 0%; with EPHA8, 0%; in the test with EPHB1, 9%; in the test with EPHB2, 0%; in the test with EPHB3, 13%; in the test with EPHB4, 5%. Besides, the “%Inh” value with EPHB6 is 0%; in the test on ERBB2, 9%; in the test on ERBB3, 0%; in the test with ERBB4 it was 10%; in the test on ERK1, 0%; in the test on ERK2, 10%. For the same compound, the “%Inh” value with ERK3 was determined as 9%; in the test on ERK4, 0%; in the test on ERK5 it was 0%; with ERK8, 0%; with ERN1 it was 0%; in the test with FAK it was 0%. The “%Inh” value stood at 30% in the test with FER and 2% with FES.
Take `CN(c1ccc2c(c1)nc(NCc1ccc(F)cc1)n2C)c1ccnc(Nc2ccc(CS(C)(=O)=O)cc2)n1.Cl` [GW813244]: the “%Inh” value in the test with EPHA7 is 0%; in the test on EPHA8 it was 49%; in the test on EPHB1, 9%; in the test on EPHB2, 23%; in the test on EPHB3, 5%; in the test on EPHB4, 0%. Further, the “%Inh” value in the test with EPHB6 came out at 78%; with ERBB2, 17%; in the test with ERBB3 it was 0%; in the test on ERBB4 it was 19%; in the test with ERK1, 3%; in the test with ERK2, 0%. The “%Inh” value in the test with ERK3 is reported as 0%; with ERK4, 0%; with ERK5, 0%; in the test with ERK8, 29%; with ERN1, 28%; with FAK, 22%. The figures for the “%Inh” value in the test with FER and in the test on FES were 20% and 0%, respectively.
Take `NC(=O)Nc1sc(-c2ccc(F)cc2)cc1C(N)=O` [GW789449]: the “%Inh” value with EPHA7 turned out to be 0%; in the test with EPHA8, 0%; in the test with EPHB1, 24%; with EPHB2 it was 0%; in the test on EPHB3 it was 14%; in the test on EPHB4, 20%. Further, the “%Inh” value was found to be 64% in the test with EPHB6; 15% in the test with ERBB2; 54% with ERBB3; 3% in the test on ERBB4; 0% in the test on ERK1; 16% in the test on ERK2. Further, the “%Inh” value in the test with ERK3 is listed as 0%; with ERK4, 0%; in the test on ERK5, 10%; in the test with ERK8 it was 10%; with ERN1, 27%; in the test with FAK it was 5%. For the same compound, the figures for the “%Inh” value with FER and in the test on FES were 0% and 11%, respectively.
